Results filed as inconclusive are left out. Entries that show only a call come without a potency. Active and inactive are the calls of the source. The call rests on the fitted dose curve; in most records, active means well fitted cell-killing curve with a large enough effect; inconclusive means small, poorly fitted or top-dose-only effect, or effect the other way; inactive means no such curve, though single readings can be large or run the other way.
Test: Viability qHTS for spleen associated tyrosine kinase inhibitor (SYKi) naive MV4-11 cells (AID 1963823); further: nearly all actives have a fitted effect of over 40% in size
Details: MV4-11 AML viability, CellTiter-Glo luminescence, 72 h; series mostly up to 45 µM
In short: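 SYKi-naive MV4-11 AML cells, 500 per well, were exposed to library compounds for 72 hr at 37 C, 5% CO2. Viability was then read by CellTiter-Glo luminescence after 10 min at room temperature.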
Potency means the concentration at half of the fitted maximal effect.

SMILES	Potency
c1ccc(-c2csc(N3CCOCC3)n2)cc1	inactive
COc1ccc(CCc2nc3cc(-c4c(C)noc4C)ccc3n2C[C@H](C)N2CCOCC2)cc1Cl	7.31 µM (active)
Cc1cc(C)c(S(=O)(=O)N(Cc2ccc(-c3cccc(S(C)(=O)=O)c3)cc2)Cc2ccc(C(F)(F)F)o2)c(C)c1	inactive
C=CC/C=C\C/C=C\CCCCCCCc1cccc(O)c1C(=O)O	inactive
